NPSR antag: qHTS Assay for Antagonists of the Neuropeptide S Receptor: cAMP Signal Transduction | Q6W5P4 | CHO-NPSR cells, cAMP TR-FRET, antagonist mode | Potency, µM (highest dose often 38.3 µM), actives largely listed as inhibitors | actives 1% (n = 220,000); note: nearly all actives have a fitted effect of over 50% in size
Target sequence (Q6W5P4 whole entry, looked up): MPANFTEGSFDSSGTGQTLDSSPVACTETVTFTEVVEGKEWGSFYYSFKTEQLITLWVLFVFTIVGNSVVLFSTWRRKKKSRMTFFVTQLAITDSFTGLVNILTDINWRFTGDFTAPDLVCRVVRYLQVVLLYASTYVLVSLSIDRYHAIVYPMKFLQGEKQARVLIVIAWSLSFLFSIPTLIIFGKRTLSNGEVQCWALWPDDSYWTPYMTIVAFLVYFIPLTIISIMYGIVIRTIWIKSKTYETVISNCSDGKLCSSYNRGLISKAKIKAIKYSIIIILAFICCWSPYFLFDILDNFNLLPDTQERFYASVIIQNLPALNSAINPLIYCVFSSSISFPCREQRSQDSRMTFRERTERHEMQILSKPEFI
ALDH1A1 inh: qHTS Assay for Inhibitors of Aldehyde Dehydrogenase 1 (ALDH1A1); Aldehyde dehydrogenase 1A1 (Homo sapiens), P00352; Purified ALDH1A1, NADH fluorescence, propionaldehyde substrate; Potency, µM (highest dose often 75.3 µM), actives largely listed as inhibitors; actives 7.3% (n = 220,000); AID 1030, 2008; active = well fitted inhibition curve with a large enough effect, not every such curve was filed as active; inconclusive = small, poorly fitted or top-dose-only effect, or another doubt; inactive = no such curve, though single readings can be large or run the other way
Tau fluor counter: Counterscreen qHTS for Inhibitors of Tau Fibril Formation, Fluorescence Polarization. tau K18 P301L Alexa594 fluorescence, heparin fibrillization. Potency, µM (top dose mostly 57.7 µM). actives 0.93% (n = 280,000). AID 1463, 2008; note: nearly all actives have a fitted effect of over 55% in size
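Human K18 P301L tau (15 uM unlabeled plus 0.24 uM Alexa 594-labeled, final) in 100 mM sodium acetate pH 7 was mixed with compound and 20 uM heparin and incubated 6 hr at 37 C.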
Tau ThT inhib: qHTS for Inhibitors of Tau Fibril Formation, Thioflavin T Binding; actives 2.1% (n = 270,000); recombinant tau K18 P301L (four-repeat tau fragment), heparin-induced fibrillization, ThT fluorescence; Potency, µM (titrated, usually from 57.4 µM), hits mostly inhibitors; note: nearly all actives have a fitted effect of over 55% in size
Target sequence (P10636 561-689 P618L limits assumed): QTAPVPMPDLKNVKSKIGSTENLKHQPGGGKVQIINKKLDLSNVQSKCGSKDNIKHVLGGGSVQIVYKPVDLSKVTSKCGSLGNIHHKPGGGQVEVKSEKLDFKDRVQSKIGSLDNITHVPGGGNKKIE
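Aggregation was driven by heparin (20 uM final) acting on recombinant tau […] bearing P301L in 100 mM sodium acetate pH 7; fibrils were detected with Thioflavin T.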
Tau fibril FP: qHTS for Inhibitors of Tau Fibril Formation, Fluorescence Polarization; Microtubule-associated protein tau (Homo sapiens), P10636; K18 P301L tau heparin fibrillization, Alexa594 FP, 6 h; Potency, µM (doses to about 57.7 µM), most hits filed as inhibitors; actives 0.39% (n = 280,000); note: nearly all actives have a fitted effect of over 55% in size
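Read-out: fluorescence polarization of Alexa 594-labeled tau (0.24 uM), 555 nm excitation, 632 nm emission. Mixtures held 15 uM unlabeled K18 P301L, compound and 20 uM heparin, pH 7 acetate buffer, incubated 6 hr at 37 C.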
HPGD block: qHTS Assay for Inhibitors of HPGD (15-Hydroxyprostaglandin Dehydrogenase). 15-hydroxyprostaglandin dehydrogenase [NAD(+)] (Homo sapiens), P15428. purified HPGD, NADH fluorescence kinetic, PGE2 substrate. Potency, µM, hits mostly inhibitors. actives 4.3% (n = 150,000); active = well fitted inhibition curve with a large enough effect, not every such curve was filed as active; inconclusive = small, poorly fitted or top-dose-only effect, or another doubt; inactive = no such curve, though single readings can be large or run the other way
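20 nM HPGD preincubated 15 min at room temperature with compound in 50 mM Tris-HCl pH 8, 0.01% Tween 20. Started with 1 mM NAD+ and 30 uM prostaglandin E2; NADH fluorescence (360/450 nm) read 5 times over 30-s intervals, last minus first.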
Large screens that a line does not name were inactive; [ ] = another dose, or the depositor's remark. Rows were chosen to be rich in hits. Some 9.5% of all compounds tested hit in one or more screens of this group. Unless noted, calls come from the whole dose curve; as a rule, active = well fitted curve in the direction sought with a large enough effect; inconclusive = small, poorly fitted or top-dose-only effect, or another doubt; inactive = no such curve, though single readings can be large; an effect the other way counts as inactive or inconclusive.

CCOC(=O)C1(C(C)C)Oc2ccccc2C(c2ccc(OC)cc2)=C1C(=O)OC (stereo unspecified)	Tau ThT inhib inconclusive, HPGD block inconclusive (no result: NPSR antag)
O=S(=O)(O)c1cc(O)c2c(O)c(N=Nc3cccc4ccccc34)c(S(=O)(=O)O)cc2c1	none (no result: NPSR antag, Tau fluor counter, Tau ThT inhib, Tau fibril FP)
CN1C(=O)CSc2ccc(NC(=O)Nc3ccccn3)cc21	Tau fluor counter inconclusive, Tau ThT inhib inconclusive
CCOCCCn1c(C)nc2c(c1=O)c1nc3ccccc3nc1n2-c1ccc(C)cc1	none
O=C(c1cc(-c2ccccc2O)on1)N1CCc2ccccc2C1	ALDH1A1 inh inconclusive, Tau fluor counter inconclusive, Tau fibril FP inconclusive, HPGD block inconclusive
CN(C)CCn1c(=O)n(-c2cccc(Cl)c2)c(=O)c2c3c(sc21)CCCCC3	Tau ThT inhib inconclusive (no result: HPGD block)
CCc1nnc2c(Nc3ccc(Br)c(C)c3)nc3ccccc3n12	none (no result: NPSR antag, ALDH1A1 inh, HPGD block)
COc1ccc(Cn2c(S(=O)(=O)CC(N)=O)nc3ccccc32)cc1[N+](=O)[O-]	ALDH1A1 inh 7.1µM (no result: HPGD block)
O=C(CN1C(=O)CSc2ccc(S(=O)(=O)N3CCCC3)cc21)NCc1ccccc1Cl	none (no result: NPSR antag, ALDH1A1 inh, HPGD block)
O=C(CC1C(=O)N(c2ccc(F)cc2)C(=O)N1Cc1cccnc1)Nc1ccc(F)cc1 (stereo unspecified)	none (no result: NPSR antag, ALDH1A1 inh, HPGD block)
CCOc1ccc(NC(=O)CSc2nc3c(c(=O)[nH]2)CCCC3)cc1	none (no result: NPSR antag, ALDH1A1 inh, HPGD block)
CCOC(=O)c1ccc(NC(=O)COc2ccc(S(=O)(=O)NC(C)CC)cc2)cc1 (stereo unspecified)	none
O=C(CSc1nnc(-c2cccnc2)n1Cc1ccco1)c1ccc(Br)cc1	HPGD block 28µM
C/C(=N\Nc1cccc([N+](=O)[O-])c1)c1ccccc1O	Tau fluor counter 5µM[quencher], Tau ThT inhib inconclusive, Tau fibril FP inconclusive (no result: HPGD block)
COc1ccc(CNC(=O)Cn2cc3c(n2)CCCCC3)cc1	ALDH1A1 inh 1.1µM
Cc1c(C(=O)O)cccc1-c1ccc(/C=C2/NC(=O)N(c3ccccc3)C2=O)o1	ALDH1A1 inh 5.6µM (no result: HPGD block)
CCCCCC1=C2CNC(CCC)(C(=O)OC)C=C2C(C)C1=O (stereo unspecified)	ALDH1A1 inh 28µM (no result: NPSR antag)
O=C(Nc1sc2c(c1C(=O)NCc1cccnc1)CCCC2)c1cc(=O)c2ccccc2o1	Tau ThT inhib inconclusive (no result: NPSR antag, ALDH1A1 inh, HPGD block)
O=C(N/N=C/c1ccccc1O)C1(O)c2ccccc2-c2ccccc21	none
Cn1c(COc2ccc(Br)cc2)nnc1SC1CCc2ccccc2C1=O (stereo unspecified)	ALDH1A1 inh 22µM, Tau fluor counter inconclusive, Tau ThT inhib 32µM, Tau fibril FP inconclusive
O=C1C(=Cc2cccs2)C(=O)c2ccccc21	ALDH1A1 inh inconclusive, HPGD block inconclusive
CC1CCN(C(=O)c2cc(-c3ccccc3O)on2)CC1	ALDH1A1 inh 14µM, HPGD block 14µM
NNC(=O)c1ccc(-c2ccccc2F)cc1	ALDH1A1 inh 1.1µM, Tau ThT inhib inconclusive (no result: HPGD block)
Cc1ccc(C(=O)NCC(=O)OC(C)C(=O)Nc2ccc(N(C)C)cc2)s1 (stereo unspecified)	ALDH1A1 inh inconclusive (no result: HPGD block)
Cc1cc(C(=O)CN2C(=O)NC3(CCCc4sccc43)C2=O)c(C)n1-c1ccccc1 (stereo unspecified)	ALDH1A1 inh 28µM, Tau ThT inhib inconclusive
O=C(c1ccco1)N1CCN(Cc2nnnn2CC2CCCO2)CC1 (stereo unspecified)	ALDH1A1 inh 20µM (no result: HPGD block)
COC(=O)CNc1cccc(C(F)(F)F)c1	ALDH1A1 inh inconclusive (no result: HPGD block)
COc1ccc2cc(CN(CC3CCCO3)C(=S)Nc3ccccc3)c(=O)[nH]c2c1 (stereo unspecified)	ALDH1A1 inh 7.1µM, Tau fluor counter inconclusive (no result: HPGD block)

Source: PubChem BioAssay (National Center for Advancing Translational Sciences (NCATS))
